The whole screen tested about 190,000 compounds, of which about 810 (0.43%) were called active. This is one part of a sample in which actives are shown more often than they occur. Unmarked numbers belong to inactive results. No stated cut-off is given here; in the data, active means inhibition above about 50%; inactive means the rest.
Each molecule was assayed against Mannose-6-phosphate isomerase (Homo sapiens) (UniProt P34949) (assay: inhibitors of human PMI, primary screen, biochemical, fluorescence intensity, coupled assay (AID 1209;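 further: plate controls were DMSO vehicle for no effect and wells lacking substrate for full effect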)). Settings: purified PMI enzyme, at 20 µM, hits give high values.
Mannose-6-phosphate isomerase (Homo sapiens), sequence (P34949 whole entry, looked up): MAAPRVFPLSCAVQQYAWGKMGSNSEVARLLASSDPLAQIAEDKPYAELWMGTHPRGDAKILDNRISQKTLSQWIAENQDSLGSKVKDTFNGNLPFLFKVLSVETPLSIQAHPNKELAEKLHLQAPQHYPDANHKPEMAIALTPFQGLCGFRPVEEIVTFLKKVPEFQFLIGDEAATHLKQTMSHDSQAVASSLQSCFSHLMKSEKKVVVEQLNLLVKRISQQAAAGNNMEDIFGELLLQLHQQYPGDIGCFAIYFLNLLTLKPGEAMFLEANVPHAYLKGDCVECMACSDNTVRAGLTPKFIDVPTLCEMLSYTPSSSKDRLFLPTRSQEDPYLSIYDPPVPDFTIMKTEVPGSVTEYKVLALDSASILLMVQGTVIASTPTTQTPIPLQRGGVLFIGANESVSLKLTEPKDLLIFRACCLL

| Compound | inhibition |
| --- | --- |
| C=CCn1c(COc2ccc3c(c2)CCCC3)nnc1SCC(=O)Nc1cccc(SC)c1 | 15% |
| COCCCNC(=S)N/N=C/c1ccc(N(C)C)cc1 | 1% |
| O=C(O)c1cccc(C(=O)O)n1 | 58% (active) |
| Cc1cccc(N=Cc2cc3c(cc2[N+](=O)[O-])OCO3)c1 | 49.7% |
| Cc1c(Br)cc(C(=O)OC2CCN(C)CC2)c(C)c1C | -1.2% |
| COc1ccc(C2C(C#N)=C(N)Oc3n[nH]c(C)c32)cc1Cn1cc([N+](=O)[O-])cn1 (stereo unspecified) | 7.7% |
| Cc1cccc(NC(=O)c2ccccc2OCC(=O)N2CCOCC2)c1C | 11.4% |
| COC(=O)c1ccccc1NC(=O)COC(=O)/C=C/c1ccco1 | -15% |
| CC(NC(=O)c1sc2ccccc2c1Cl)C1CCCO1 (stereo unspecified) | 6.7% |
| c1csc(-c2nn3c(C4COc5ccccc5O4)nnc3s2)c1 (stereo unspecified) | 37.9% |
| CC1=C(C(=O)Nc2ccccc2C)C2(CCCCC2)C(C(N)=O)C(=S)N1 (stereo unspecified) | -53.8% |
| COc1ccc(NC(=O)c2ccc3nccnc3c2)cc1 | -5.2% |
| O=c1c(-c2ccc(O)cc2)coc2cc(OC3OC(CO)C(O)C(O)C3O)cc(O)c12 (stereo unspecified) | -6.4% |
| O=C(CSc1nnc(-c2ccccc2F)o1)OCc1ccccc1 | -0.7% |
| Cc1ccc(S(=O)(=O)N2CCCC2C(=O)Nc2nccs2)cc1 (stereo unspecified) | -9.8% |
| Cc1cc(=O)c2ccccc2s1 | -2.5% |
| COc1ccccc1OCC(=O)Nc1ccc(O)cc1C(=O)O | -4% |
| O=C(Nc1ccccc1OC(F)F)c1ccc(F)cc1 | 109% (active) |
| Nc1c(C(=O)N2CCOCC2)sc(=S)n1-c1ccccc1 | 53.3% (active) |
| Cc1cc(NCCCN2CCOCC2)n2nc(C)c(-c3ccccc3)c2n1 | -1.9% |
| COc1ccc(CNC(=O)c2cccc3c2C(=O)N(Cc2cccnc2)C3)cc1 | 4.4% |
| Cc1cc(C)cc(-n2cc(C(=O)O)c(=O)cc2C)c1 | 5.3% |
| CCOc1cc(-c2nc(C)c(C(C)=O)n2O)ccc1OCC(=O)Nc1ccc(F)cc1 | -3.7% |

| Compound | inhibition |
| --- | --- |
| Cc1cc(C)c(S(=O)(=O)Nc2ccc(O)c(Sc3ncn[nH]3)c2)c(C)c1 | 6.8% |
| CCc1nnc(NC(=O)CSc2nnc(CNc3ccc(Cl)cc3)o2)s1 | 9.1% |
| Cc1ccccc1NC(=S)NC1CC2CCC(C1)N2Cc1ccco1 (stereo unspecified) | -0.8% |
| O=C(NCC(O)c1ccc([N+](=O)[O-])cc1)c1cccc(S(=O)(=O)N2CCCC2)c1 (stereo unspecified) | 7.8% |
| COc1ccc(CCNC(=O)CN2CCN(c3cccc(C(F)(F)F)c3)CC2)cc1 | 3.1% |
| COc1ccc(C(=O)C2CCCN(C(=O)c3ccccc3C(C)=O)C2)cc1F (stereo unspecified) | -0.2% |
| O=C(Nc1cccc(C(=O)N2CCOCC2)c1)NC1CCCCC1 | 8.1% |
| Cc1cccc(Nc2ncnc3c2cnn3C)c1 | 10.3% |
| CC(=O)c1ccc(Nc2cc(C)nc3ccc(C)cc23)cc1 | 11.3% |
| Oc1ccc(C2N=C(c3ccccc3)NC(c3ccccc3)=N2)cc1 | 3.9% |
| CCOc1cc(C(C#N)N2CCOCC2)ccc1OC (stereo unspecified) | 12% |
| O=C(COC(=O)CCOc1ccccc1)Nc1ncc(Cl)cc1Cl | -1% |
| O=C(O)c1ccc(S(=O)(=O)N2CCCCCC2)cc1 | 2.4% |
| COc1ccccc1NS(=O)(=O)c1cc(NC(=O)Nc2ccccc2)ccc1N1CCCCC1 | 14.8% |
| CCOC(=O)c1c(C)oc2c1c(C(c1ccncc1)N1CCOCC1)c(O)c1ccccc12 (stereo unspecified) | 21% |
| O=C(CSc1nc2ccc(Cl)cc2[nH]1)NCc1ccco1 | 1.5% |
| O=C(Nc1cccc(S(=O)(=O)N2CCCC2)c1)c1ccc2ccccc2n1 | 10% |
| N#Cc1c(NCCN)nc(NCc2ccccc2)c2c1CCN(Cc1ccccc1)C2 | 17.8% |
| COc1ccc(S(=O)(=O)N2CCOCC2)cc1OC | -10.5% |
| O=S(=O)(O/N=C1\CCCc2ccccc21)c1ccccc1 | -1.2% |
| CC(C)c1ccc(C(=O)CSc2ncn[nH]2)cc1 | 83% (active) |
| CCN(CC)S(=O)(=O)c1ccc(/C=C/C(=O)OCC(=O)Nc2ccc(S(N)(=O)=O)cc2)cc1 | 70.7% (active) |
| COc1cc(C(=O)NNC(=O)c2ccc(NC(C)=O)cc2)cc(OC)c1OC | -4.2% |

| Compound | inhibition |
| --- | --- |
| CC(C)NC(=O)C1CCN(Cc2cnn(-c3ccccc3)c2-n2cccc2)CC1 | -1.9% |
| CCOC(=O)c1c(C)oc2c1c1c(c3ccccc32)OCN(Cc2cccnc2)C1 | 71.9% (active) |
| CCc1ccccc1N1CSC2=C(C#N)C(c3cc(OC)c(OC)cc3OC)CC(=O)N2C1 (stereo unspecified) | 46% |
| CCOC(=O)Cc1csc(NC(=O)NC2(C(F)(F)F)Oc3ccccc3O2)n1 | 22.4% |
| CCOC(=O)N1CCN(C(=O)C2CCN(S(=O)(=O)N(CC)CC)CC2)CC1 | -12% |
| CCOc1ccc(S(=O)(=O)Nc2ccc(O)c(Sc3ncn[nH]3)c2)cc1 | 3.2% |
| CCN(CC#CCC(O)(c1ccccc1)C1CCCC1)C(C)C (stereo unspecified) | 7.4% |
| CCOC(=O)N1CCN(Cc2ccccn2)CC1 | 3.7% |
| CCC[n+]1c(C)sc2c3c(ccc21)CCCC3 | 22.9% |
| CC1(C)CNc2cc([N+](=O)[O-])ccc2S1 | 1.5% |
| CCOC(=O)c1sc(NS(=O)(=O)c2ccc(C)cc2)nc1C | 5.9% |
| CNC(=O)CN1C(=O)c2cccc3cccc1c23 | -1.5% |
| CCOC(=O)C1(CCOC)CCN(Cc2ccccc2-c2ccco2)CC1 | 3.5% |
| COc1ccc2nc(NNC(=O)C3COc4ccccc4O3)sc2c1 (stereo unspecified) | -43.9% |
| COc1ccccc1NC(=S)Nc1cccc2cnccc12 | 69.6% (active) |
| CC1=C/C(=N\OS(=O)(=O)c2ccccc2)C(C(C)C)=CC1=O | 78.5% (active) |
| CC(=O)c1c(C)nc(-c2ccc(OCC(=O)Nc3ccccc3)cc2)n1O | -7.9% |
| NCc1oc(-c2ccccc2)cc1C(=O)O | -55.4% |
| CCCSc1cc(NCCOC(=O)CCC)c([N+](=O)[O-])c2nonc12 | 41.9% |
| CCOC(=O)C1CCN(S(=O)(=O)Cc2ccccc2)CC1 | -11.2% |
| CCc1ccc(CN(C)C(=O)c2cc(COc3c(F)cccc3F)on2)cc1 | 18.2% |
| CCN(CC)S(=O)(=O)c1ccc(NC2c3ccccc3C(=O)N2CCN2CCOCC2)cc1 (stereo unspecified) | 18.5% |
| Cc1ccc2cc(CN(CC3CCCO3)C(=S)NCc3ccco3)c(=O)[nH]c2c1 (stereo unspecified) | 54.6% (active) |

| Compound | inhibition |
| --- | --- |
| CCn1nc(CC(=O)Nc2nnc(CC(=O)N3CCCCC3)s2)c2ccccc2c1=O | 4.6% |
| COC(=O)C1=C(C(=O)OC)SC2(S1)C(C(=O)OC)=C(C(=O)OC)SC1=C2c2cc(C)ccc2NC1(C)C | 57% (active) |
| CCCN1CCCc2cc(CN)ccc21 | 50.7% (active) |
| COc1ccc(S(=O)(=O)Nc2cc(Sc3ncn[nH]3)c(O)c3ccccc23)cc1 | 98.7% (active) |
| CC(=O)Oc1ccc2c(=O)c(-c3ccccc3)coc2c1 | -0.1% |
| CCOc1ccc(Cn2nnc(C(=O)Nc3cc(C)cc(C)c3)c2N)cc1 | 18.5% |
| COc1ccc(OC)c(N=c2ssnc2Cl)c1 | 88.1% (active) |
| CC(=O)c1ccc2c3c(cccc13)C(=O)N(c1c(C)nn(C)c1C)C2=O | 74.2% (active) |
| OCCN(CCO)c1ccc(C(c2ccccc2Cl)c2ccc(N(CCO)CCO)cc2Cl)c(Cl)c1 | 22.1% |
| Cc1ccc(C(=O)N(C)c2ccc(OCC(=O)N3c4ccc(C)cc4C4CN(C)CCC43)cc2)cc1 (stereo unspecified) | 1.9% |
| Clc1ccc(N/N=C/c2ccncc2)cc1Cl | 5.3% |
| COc1ccc2c(c1)CC/C(=C\Nc1ccc3c(c1)OCO3)C2=O | 89.9% (active) |
| CC(=O)c1cnc(-c2ccccc2Cl)s1 | 0.5% |
| O=C(CN1CCCC1)Nc1ccc(F)cc1 | -11.5% |
| O=[N+]([O-])c1ccc(O)c2ncccc12 | -7.5% |
| Cc1ccc(C(C)(C)C)cc1S(=O)(=O)NC(=O)c1ccccc1 | -10.8% |
| COc1cc2c(cc1OC)C1(Nc3c-2c(Cc2ccccc2)nn3-c2ccccc2)C(=O)Nc2ccccc21 (stereo unspecified) | 9.3% |
| C=C1N(C)c2cc([N+](=O)[O-])c(N)cc2C1(C)C | 94% (active) |
| COc1cc(C(=O)OCC(=O)Nc2c(F)c(F)c(F)c(F)c2F)cc(OC)c1OC | -2.4% |
| Cc1cc2oc(=O)cc(CN3CCCc4ccccc43)c2cc1C | -11.2% |
| CCN=c1scc(C)n1/N=C/c1ccsc1 | -6.7% |
| CCOC(=O)c1cnc(SCC(=O)NCc2cccs2)nc1N | -5.5% |
| CC(=O)N1CCc2c(sc(NC(=O)c3ccc([N+](=O)[O-])o3)c2C#N)C1 | 59% (active) |

| Compound | inhibition |
| --- | --- |
| C[N+]1(CC#CC(O)(c2ccccc2)c2ccccc2)CCCC1 | 21.6% |
| COc1ccc2c(c1)CCc1sc(NC(=O)c3ccc(C)cc3)nc1-2 | 19.4% |
| COc1ccc(OC)c2c(C)cc(NCCN3CCOCC3)nc12 | 11.7% |
| Clc1ccccc1-c1nnc2sc(-c3ccc4c(c3)OCO4)nn12 | 50.8% (active) |
| Cc1ncc2c(c1OC(=O)c1ccc([N+](=O)[O-])cc1)COC(C)(C)OC2 | -1.9% |
| NS(=O)(=O)c1ccc(CCNC(=O)CSc2ccc3ccccc3c2)cc1 | -13.1% |
| O=c1[nH]c2ccc(Cl)cc2c(-c2ccccc2)c1SC(=S)N1CCCCC1 | 0.2% |
| COc1ccc(/C=N/N(Cc2ccccc2)c2ccccc2)cc1O | 16.7% |
| Nc1nc(NC(=O)/C=C\C(=O)O)nn1-c1ccccc1 | -12.4% |
| Cc1sc(NC(=O)c2cc(-c3ccccc3)nc3ccccc23)c(C(N)=O)c1C | 17% |
| O=C1NCCCC2c3c(cc(Br)c(O)c3Br)OC12N1CCCCC1 (stereo unspecified) | 24.7% |
| C=CC[n+]1c(/C=C2\C=Cc3cc(C)ccc3N2CC)ccc2ccccc21 | 16.7% |
| CCCn1nnnc1NC(=O)c1ccc(C)cc1Cl | 54.4% (active) |
| O=C(Nc1ccccc1OC(F)F)c1ccccc1 | 10.6% |
| O=[N+]([O-])c1ccccc1NC(=S)N/N=C/c1ccc(O)c(O)c1 | 54.1% (active) |
| O=C(CSc1nc2cc([N+](=O)[O-])ccc2n1-c1ccccc1)NCc1ccc2c(c1)OCO2 | 23.9% |
| COc1cc(NC(=O)CN2C(=O)CN(C)C2=O)c(C)cc1[N+](=O)[O-] | -9.8% |
| COc1ccc(C(=O)c2coc(-c3ccccc3C(=O)O)c2C(=O)O)cc1 | -8.2% |
| O=C(CCNc1cccc(F)c1)c1cccc([N+](=O)[O-])c1 | 37.8% |
